# Measurements reported in PubChem BioAssay AID488969 (Vanderbilt High Throughput Screening Facility, 2010).
# The full ranking holds about 110,000 compounds; the median of “z-score” is about -0.1, and the highest 2% start at about 2. The sample holds the highest values, similar compounds and a random draw of the others, so the mix is not that of the screen. Activity calls are given as the source filed them.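 The calls were made as follows: active = z-score in the third read window above 3 or below -3; inactive = the rest.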
# Biological target: Metabotropic glutamate receptor 8 (Rattus norvegicus) (UniProt P70579)
# Assay: mGluR8 Gi/Go-coupled signaling modulation – cell-based, rat, thallium flux, HTS, primary screen (AID 488969)
# Conditions: HEK293 rat mGluR8, GIRK (G protein-gated inwardly rectifying potassium channel) thallium flux, FluoZin2; at 10 µM; stronger effect = higher value; submaximal glutamate (EC20) added with thallium
# Chain of Metabotropic glutamate receptor 8 (Rattus norvegicus) (P70579 whole entry, looked up): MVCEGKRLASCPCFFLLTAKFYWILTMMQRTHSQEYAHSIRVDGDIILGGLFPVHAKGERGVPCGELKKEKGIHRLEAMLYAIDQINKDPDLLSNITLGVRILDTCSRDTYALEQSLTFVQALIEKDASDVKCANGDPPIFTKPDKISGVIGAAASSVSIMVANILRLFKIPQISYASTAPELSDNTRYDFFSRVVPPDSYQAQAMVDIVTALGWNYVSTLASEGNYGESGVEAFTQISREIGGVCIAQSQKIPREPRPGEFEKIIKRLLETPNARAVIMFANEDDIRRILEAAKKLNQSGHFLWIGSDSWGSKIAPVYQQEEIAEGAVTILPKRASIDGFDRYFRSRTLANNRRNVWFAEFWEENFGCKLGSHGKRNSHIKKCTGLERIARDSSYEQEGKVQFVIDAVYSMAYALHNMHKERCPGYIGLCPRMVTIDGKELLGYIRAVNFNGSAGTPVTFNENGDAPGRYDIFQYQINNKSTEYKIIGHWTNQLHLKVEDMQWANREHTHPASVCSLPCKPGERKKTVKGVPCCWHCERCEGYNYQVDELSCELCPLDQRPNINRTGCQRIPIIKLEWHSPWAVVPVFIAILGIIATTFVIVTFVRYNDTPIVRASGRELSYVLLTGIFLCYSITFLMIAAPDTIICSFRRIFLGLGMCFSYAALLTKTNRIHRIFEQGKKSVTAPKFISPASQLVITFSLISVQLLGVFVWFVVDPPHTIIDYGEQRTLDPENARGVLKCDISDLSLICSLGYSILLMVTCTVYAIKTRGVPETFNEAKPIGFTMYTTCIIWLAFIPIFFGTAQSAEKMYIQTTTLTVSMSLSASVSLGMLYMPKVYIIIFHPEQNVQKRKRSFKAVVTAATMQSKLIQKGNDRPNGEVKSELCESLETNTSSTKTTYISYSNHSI
row,SMILES,z-score
1,Cc1noc(/C=C/N(C)C)c1S(=O)(=O)NC1CCCCC1,-0.658
2,CC1CCN(c2cc(N)c(Cl)cc2[N+](=O)[O-])CC1,-0.475
3,CCOC(=O)/C=C/C(=O)Nc1ccccc1-c1ccccc1NC(=O)/C=C/C(=O)OCC,-0.138
4,CC(C)Cn1c(-c2csc3c2CCCC3)n[nH]c1=S,-1.59
5,O=C(CCc1ccc(S(=O)(=O)N2CCOCC2)cc1)N1CCCC1,2.62
6,C/C=C/c1ccc(OCCCNCC(C)O)c(OC)c1 (stereo unspecified),1.74
7,S=C(Nc1ccc(Cl)cc1Cl)N1CCOCC1,-0.325
8,O=C(CN(c1ccc(Cl)cc1)S(=O)(=O)c1ccccc1)N1CCN(c2ccccc2)CC1,-0.37
9,O=C(/C=C/c1ccccc1)NC(NC(=S)Nc1ccc(Cl)cc1Cl)C(Cl)(Cl)Cl (stereo unspecified),0.717
10,S=c1nc2ccccc2c2nc(-c3ccccc3)[nH]n12,2.81
11,COc1ccc(NS(=O)(=O)c2cc(NC(=O)c3ccc(C)o3)ccc2N2CCCCC2)cc1,-0.024
12,O=C(Nn1cnnc1)c1cc2cc(Br)ccc2oc1=O,4.37 (active)
13,CCn1c(C(=O)N2CCC(C(=O)N3CCN(c4ccccn4)CC3)CC2)cc2sccc21,0.181
14,CN=C1c2cc3c(Br)c(OC)ccc3n2CCN1C,0.218
15,CC(C)(C)NC(=O)CN(C(=O)Cn1nnc(-c2ccc(Cl)cc2)n1)C1CCN(Cc2ccccc2)CC1,-0.128
16,O=C(CN1C(=O)COc2ccccc21)NCCCN1CCc2ccccc2C1,0.383
17,CCn1c(SCC(=O)Nc2nnc(C)s2)nnc1-c1ccco1,-0.0211
18,Cn1c(=O)c(-c2ccccc2)nc2ccccc21,-0.27
19,OCCNCCCOc1ccc(Cl)cc1Br,0.496
20,Cn1c(C(=O)NCCCN2CCc3ccccc3C2)cc2c(=O)n(C)c3ccccc3c21,0.807
21,O=C(CSc1ncn(-c2ccccc2)n1)NCc1ccccc1,-0.242
22,CCOC(=O)/C(=C\Nc1ccc(OC(F)(F)F)cc1)Sc1ncc(C(F)(F)F)cc1Cl,-0.436
23,O=C(CSc1nc2ccccc2c(=O)n1Cc1ccco1)NCc1ccco1,-0.352

row,SMILES,z-score
1,O=C(N/N=C1\CCc2ccccc21)c1ccccc1Cl,-0.225
2,O=c1c2ccccc2nc(COc2ccccc2)n1/N=C/c1c[nH]c2ccccc12,-0.533
3,Cc1c(Cl)cccc1NC(=S)NC1CCN(Cc2ccccc2)CC1,-0.67
4,O=C(CCc1ccccc1)NNC(=S)NC(=O)c1ccccc1,1.13
5,COc1ccc(N2CCN(C(=O)NC34CC5CC(CC(C5)C3)C4)CC2)cc1,-0.0964
6,CCCC(=O)Nc1ccc(C(=O)Nc2nc(CC(=O)OCC)cs2)cc1,-0.437
7,FC(F)(F)c1cccc(NC(=S)Nc2ccc(Cl)cc2Cl)c1,1.29
8,Cc1ccc(-c2n[nH]c(=S)n2/N=C/c2ccc(C)s2)cc1,2.29
9,Cc1nn(Cc2ccc(Cl)cc2)c(C)c1NC(=O)C1CC=CCC1C(=O)O (stereo unspecified),-0.0201
10,Cc1cccc(NC(=S)NC(C)CCc2ccccc2)c1 (stereo unspecified),0.2
11,CCCn1c2c(c(O)c(C(=O)NCCCN(CC)CC)c1=O)CCCC2,0.585
12,CCC(Sc1n[nH]c(=O)[nH]c1=O)C(=O)OCc1ccccc1 (stereo unspecified),0.193
13,Cc1ccc(N=C(NO)c2nonc2N)cc1,-1.5
14,CCC(=O)Nc1ccc(S(=O)(=O)N2CCCCC2)cc1OC,0.0489
15,O=C(N/N=C/C1CCCCC1)c1cc(Cl)ccc1O,0.618
16,CS(=O)(=O)C1=NSC2=NC(=O)/C(=C\c3cccn3-c3ccc(Cl)cc3)C(=N)N21,-0.377
17,CCN1CCCC1CNC(=O)C(=O)Nc1ccc(OC)cc1 (stereo unspecified),0.521
18,COc1ccc(N=Cc2cc3c(cc2O)OC(N)=C(C#N)C3c2ccccc2)cc1 (stereo unspecified),-1.18
19,Cc1cccc(Sc2ccc([N+](=O)[O-])cn2)c1,-1.63
20,COc1ccccc1NC(=O)CSc1nnc(-c2ccccn2)n1Cc1ccco1,-1.55
21,CCOC(=O)c1ccc(NC(=O)c2ccc(NC(=O)c3ccccc3)cc2)cc1,-0.341
22,Cc1ccc2nsnc2c1NC(=S)NC(=O)c1ccco1,6.75 (active)
23,Cc1ccc(Cl)c2c1NC(=O)C2(O)CC(=O)c1ccc(F)cc1 (stereo unspecified),-0.203

row,SMILES,z-score
1,COc1cccc(C(=O)OCC(=O)Nc2cc(C)c(C)cc2[N+](=O)[O-])c1,-0.131
2,O=C1c2ccccc2-c2cccc(NS(=O)(=O)c3ccc(C(F)(F)F)cc3)c21,2.66
3,CC1CCN(CCCNC(=O)c2cc3c(=O)n(C)c4ccccc4c3n2C)CC1,2.7
4,O=C(NOC(=O)c1ccccc1Cl)c1cccs1,-0.383
5,CCCCCn1nc(-c2ccccc2)c2nc3ccccc3nc21,14.9 (active)
6,CCOC(=O)CSc1ncc(-c2ccccc2)cn1,-0.0802
7,CNC(=S)N(Cc1ccc(OC)cc1)C1CC(=O)N(c2ccc(C(=O)OC)cc2)C1=O (stereo unspecified),-0.228
8,O=C(NCCc1ccc(Cl)cc1)Nc1cccc(Cl)c1,0.529
9,Cn1nnc(NC(=O)c2cccc(OCc3ccccc3)c2)n1,-0.179
10,O=C(COc1ccc(S(=O)(=O)NC2CCCCC2)cc1Cl)N1CCN(c2ccccc2)CC1,1.16
11,Cc1onc(-c2ccccc2)c1C(=O)NNC(=S)NC(=O)c1ccc(Cl)cc1Cl,0.272
12,Cc1ccc(Nc2cc(C)nc(NCc3ccccc3)n2)cc1,-0.326
13,CCNCc1cc(Br)c(OCC(=O)Nc2ccccc2)c(OC)c1,1.18
14,CCN1CCN(C(=O)c2ccc3c(=O)n(C4CCCC4)c(=S)[nH]c3c2)CC1,5.09 (active)
15,O=C(O)CCN1C(=O)/C(=C/c2ccc(-c3nc4ccccc4s3)o2)SC1=S,1.83
16,O=C(Nc1ccccc1C(=O)NCc1ccccc1)c1ccccc1,-0.543
17,COc1cc2c(cc1NC(=O)c1cccc(Br)c1)CCCC2,0.201
18,CCN(CC)S(=O)(=O)c1ccc(NCc2ccccc2)nc1,-0.962
19,O=C(CC1Nc2ccccc2NC1=O)NCCCN1CCCCCC1 (stereo unspecified),2.07
20,CCN(CC)c1ccc(/C=N/NC(=S)NCc2ccco2)cc1,0.137
21,COc1ccc(N(C(=O)Cn2nnc(-c3ccc(Cl)cc3)n2)C(C(=O)NCC2CCCO2)c2ccc(C)cc2)cc1 (stereo unspecified),-0.126
22,NC(=O)C1CCCN(C(=O)Nc2cccc3ccccc23)C1 (stereo unspecified),0.107
23,Cc1nc2ccccc2n1CC(O)Cn1c2ccccc2c2ccccc21 (stereo unspecified),0.752

row,SMILES,z-score
1,CNS(=O)(=O)c1cccc(C(=O)OC2CCCCC2=O)c1 (stereo unspecified),2.06
2,Cc1ccnc(NC(=S)NC(=O)/C=C/c2ccccc2)c1,-0.0726
3,CN=Cc1sc2ccccc2c1O,0.0625
4,CCCN(CCC)CCCOC(=O)c1ccc(Cl)cc1Cl,3.95 (active)
5,CCN(CC)CCNC(=O)c1ccc(NC(=O)c2ccc(Cl)c(S(=O)(=O)Nc3ccccc3OC)c2)cc1,2.14
6,COc1cccc(-c2nnc(Nc3nc4c(F)cccc4s3)o2)c1,17.4 (active)
7,CCOC(=O)N1CCC(N2C(=O)c3ccccc3C2Nc2ccccc2C)CC1 (stereo unspecified),2.74
8,CC1=NN(c2ccccc2)C(=O)C1N=Nc1ccccc1 (stereo unspecified),0.244
9,Cc1ccc(S(=O)(=O)NNc2nc3ccccc3nc2C(F)(F)F)cc1,-0.286
10,O=C(CSc1nnc(-c2ccc(OC(F)F)cc2)o1)NC(=O)NCc1ccco1,-0.253
11,C=CCN(CC=C)S(=O)(=O)c1ccc(NC(=S)NC(=O)c2ccco2)cc1,10.3 (active)
12,CC12CCC(C(=O)N(CC(O)CN3CCCCC3)C1=O)C2(C)C (stereo unspecified),0.169
13,C=COCCNC(=O)Nc1ccc(Cl)cc1Cl,0.104
14,CC(C)COP(=O)(OCC(C)C)C(Nc1ccccc1)c1ccc2c(c1)OCO2 (stereo unspecified),-0.389
15,Cc1ccc(-n2c(Cc3cccn3C)nnc2SCC(=O)Nc2cc(C)on2)cc1,-0.345
16,CC(C)C(=O)Nc1ccc(-c2csc(-c3ccccc3)n2)cc1,-0.165
17,O=C1NC(=O)[C@@H]2C3c4ccccc4C=CN3[C@H](C(=O)c3cccs3)[C@H]12 (stereo partly specified),-0.687
18,Cc1ccc(C(=O)N/C(=C\c2ccc(-c3ccc(Br)cc3)o2)C(=O)NC2CCS(=O)(=O)C2)cc1 (stereo unspecified),-0.13
19,CC(=O)Nc1cc2c(cc1NC(=O)Cn1nc(-c3ccccc3F)ccc1=O)OCCO2,-0.0689
20,Cc1c(NC(=O)C2C3C=CC(C3)C2C(=O)O)c(=O)n(-c2ccccc2)n1C (stereo unspecified),0.15
21,CCNC(=S)N(Cc1ccco1)Cc1cc2cc3c(cc2[nH]c1=O)OCCO3,0.158
22,O=C1CC(c2cccc(F)c2)SC(N(c2ccccc2)c2ccccc2)=N1 (stereo unspecified),-0.127
23,COCC(=O)Nc1ccc([N+](=O)[O-])cc1C,2.3

row,SMILES,z-score
1,Cc1ccccc1Cn1c(=N)n(CC(O)c2ccco2)c2ccccc21 (stereo unspecified),3.34 (active)
2,CCCn1c(=N)n(CCOc2ccc(OC)cc2)c2ccccc21,3.04 (active)
3,COc1ccc(N2CCc3c(C)nc4c(OC)cc(OC)cc4c32)c(OC)c1,0.775
4,Cc1cc(Cl)ccc1NC(=S)NCc1ccc(Cl)cc1,0.0662
5,COc1ccc2nc(N3C(=O)CC(C(C)c4ccccc4)C3=O)sc2c1 (stereo unspecified),-0.143
6,Cc1ccc(-n2c(N)c(C(=O)N3CCN(C)CC3)sc2=S)cc1,0.948
7,O=C(CNS(=O)(=O)c1ccccc1)N1CCN(c2ccccc2)CC1,-0.0656
8,COc1ccc2nc3oc(C(=O)Nc4ccc(OC)c(OC)c4)cc3cc2c1,4.91 (active)
9,COc1ccc(OC)c(/C(O)=C/C(=O)C(=O)Nc2cc(C)cc(C)c2)c1,0.571
10,O=C(Nc1cccnc1)Nc1ccccc1Cl,0.0762
11,CCOC(=O)Nc1sc2c(c1C#N)CCC(C)C2 (stereo unspecified),-0.505
12,CCOC(=O)c1c(-c2ccccc2)nnn1-c1nc(OC)nc(N2CCOCC2)n1,-0.476
13,COc1ccc(NC(=O)[C@H](COCc2ccccc2)NC(=O)OC(C)(C)C)cc1,0.329
14,CCCc1cc(-c2nc(-c3ccc(Br)cc3)cs2)ccn1,0.0465
15,O=C(Cc1cccs1)Nc1ccc(Cl)cc1,0.318
16,CCOc1ccc(C(C)=O)cc1N1C(=O)C2C3C=CC(C3)C2C1=O (stereo unspecified),-0.533
17,N=c1sccn1CC(=O)Nc1ccc(Cl)c(S(=O)(=O)N2CCOCC2)c1,0.131
18,COC(=O)c1c(NS(C)(=O)=O)sc2c1CCCC2,0.0189
19,Cc1cc(C)nc(SCC(=O)NCc2ccco2)n1,0.232
